# Measured values published in PubChem BioAssay (EPA / NIEHS).
# Active and inactive are the calls of the source. The calls were made as follows: active = hit-call score of the fitted dose curve at least 0.9, where 1 is the maximum; inactive = score below 0.9.
# What was measured:
# Settings in all cases: mRNA level, 48 h; actives raise or lower the signal
# [1] = read-out: Cytochrome P450 7A1 (Homo sapiens) (UniProt P22680); assay: LTEA_HepaRG_CYP7A1: Life Technologies and Expression Analysis (LTEA) Assay for Cytochrome P450 7A1 (CYP7A1) using HepaRG (AID 2283496)
# Method in brief: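 HepaRG, 48 h exposure, 8-pt half-log series from 100 uM, 0.5% DMSO vehicle, duplicates. Readout: TaqMan qRT-PCR mRNA vs three housekeeping genes; bidirectional curve fit against DMSO baseline.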
# [2] = read-out: Glutathione S-Transferase (GSTA2), GSTA2 (gene 2939); assay: LTEA_HepaRG_GSTA2: Life Technologies and Expression Analysis (LTEA) Assay for Glutathione S-Transferase (GSTA2) using HepaRG (AID 2283497)
# Method in brief: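 qRT-PCR readout of GSTA2 transcript, normalized to three housekeeping genes, fitted bidirectionally against 0.5% DMSO baseline. Differentiated HepaRG cells received compound for 48 h at 8 concentrations (top 100 uM, half-log steps).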
# [3] = read-out: Glutamate-cysteine ligase catalytic (GCLC), GCLC (gene 2729); assay: LTEA_HepaRG_GCLC: Life Technologies and Expression Analysis (LTEA) Assay for Glutamate-cysteine ligase catalytic (GCLC) using HepaRG (AID 2283498)
# Method in brief: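 HepaRG, 48 h exposure, 8-pt half-log series from 100 uM, 0.5% DMSO vehicle; TaqMan qRT-PCR for GCLC mRNA, housekeeping-normalized; bidirectional curve fit vs DMSO baseline.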
# [4] = read-out: growth arrest and DNA damage 45 (GADD45G), GADD45G (gene 10912); assay: LTEA_HepaRG_GADD45G: Life Technologies and Expression Analysis (LTEA) Assay for growth arrest and DNA damage 45 (GADD45G) using HepaRG (AID 2283499)
# Method in brief: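 Gain or loss of GADD45G mRNA, quantified by TaqMan qRT-PCR against three housekeeping genes, is fitted in both directions relative to 0.5% DMSO. Human HepaRG cultures receive test chemical for 48 h at up to 100 uM.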
# [5] = read-out: Glutathione S-transferase M3 (GSTM3), GSTM3 (gene 2947); assay: LTEA_HepaRG_GSTM3: Life Technologies and Expression Analysis (LTEA) Assay for Glutathione S-transferase M3 (GSTM3) using HepaRG (AID 2283501)
# Method in brief: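 HepaRG, plated 48 h, then serum-free induction medium; test chemical 48 h, duplicate; 100 uM top, half-log x8, 0.5% DMSO. Read-out: GSTM3 mRNA (TaqMan qRT-PCR, Fluidigm array). Bidirectional fit vs DMSO.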
# [6] = read-out: Heat shock 70 kDa protein 1 (HSPA1A), gene 3303; assay: LTEA_HepaRG_HSPA1A: Life Technologies and Expression Analysis (LTEA) Assay for Heat shock 70 kDa protein 1 (HSPA1A) using HepaRG (AID 2283502)
# Method in brief: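 HSPA1A expression measured by qRT-PCR with ACTB/GAPDH/POLR2A normalization; curves fitted in both directions relative to DMSO vehicle. Exposure: 48 h in HepaRG cells, duplicate 8-point half-log series from 100 uM, 0.5% DMSO, serum-free induction medium.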
# [7] = read-out: Hypoxia-inducible factor 1-alpha (Homo sapiens) (UniProt Q16665); assay: LTEA_HepaRG_HIF1A: Life Technologies and Expression Analysis (LTEA) Assay for Hypoxia-inducible factor 1 (HIF1A) Trancription factor using HepaRG (AID 2283503)
# Method in brief: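 HIF1A transcript level read by qRT-PCR (ACTB, GAPDH, POLR2A normalization) after 48 h chemical exposure of HepaRG cultures. Eight half-log concentrations, top 100 uM, 0.5% DMSO vehicle, duplicates; bidirectional curve fit against DMSO baseline.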
# [8] = read-out: 3-Hydroxy-3-Methylglutaryl-CoA Synthase 2 (HMGCS2), HMGCS2 (gene 3158); assay: LTEA_HepaRG_HMGCS2: Life Technologies and Expression Analysis (LTEA) Assay for 3-Hydroxy-3-Methylglutaryl-CoA Synthase 2 (HMGCS2) using HepaRG (AID 2283504)
# Method in brief: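 HepaRG, plated 48 h then switched to serum-free induction media; cmpd 8-pt, max 100 uM, 1/2-log, 0.5% DMSO, n=2, 48 h. HMGCS2 mRNA by Fluidigm TaqMan qRT-PCR, ACTB/GAPDH/POLR2A norm; bidirectional fit vs DMSO.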
# [9] = read-out: HGF (gene 3082); assay: LTEA_HepaRG_HGF: Life Technologies and Expression Analysis (LTEA) Assay for Hepatocyte Growth Facto (HGF) using HepaRG (AID 2283505)
# Method in brief: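 Read-out is HGF transcript level by qRT-PCR, normalized to three housekeeping genes, fitted bidirectionally against 0.5% DMSO vehicle. Human HepaRG cells received test chemicals for 48 h at up to 100 uM.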
# [10] = read-out: Insulin Like Growth Factor 1 (IGF1), IGF1 (gene 3479); assay: LTEA_HepaRG_IGF1: Life Technologies and Expression Analysis (LTEA) Assay for Insulin Like Growth Factor 1 (IGF1) using HepaRG (AID 2283506)
# Method in brief: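 Expression measured by TaqMan qRT-PCR on a Fluidigm array, with three housekeeping genes for normalisation, after 48 h treatment of HepaRG cells. Top concentration 100 uM with half-log steps, 0.5% DMSO vehicle, bidirectional fit.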
# [11] = read-out: Intercellular Adhesion Molecule 1 (ICAM1), ICAM1 (gene 3383); assay: LTEA_HepaRG_ICAM1: Life Technologies and Expression Analysis (LTEA) Assay for Intercellular Adhesion Molecule 1 (ICAM1) using HepaRG (AID 2283507)
# Method in brief: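 Readout is qRT-PCR mRNA level, normalized to three housekeeping genes and fitted bidirectionally against 0.5% DMSO vehicle. Human HepaRG cultures received compound for 48 h, top concentration 100 uM with half-log dilutions.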
# [12] = read-out: Insulin-like growth factor-binding protein 1 (IGFBP1), IGFBP1 (gene 3484); assay: LTEA_HepaRG_IGFBP1: Life Technologies and Expression Analysis (LTEA) Assay for Insulin-like growth factor-binding protein 1 (IGFBP1) using HepaRG (AID 2283508)
# Method in brief: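 Thawed HepaRG cells are plated for 48 h, switched to serum-free induction medium, then dosed in duplicate for another 48 h (100 uM top, half-log steps). Lysates in RLT go to qRT-PCR, and gain or loss of signal is fitted relative to vehicle.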
# [13] = read-out: Interleukin 6 (IL6), IL6 (gene 3569); assay: LTEA_HepaRG_IL6: Life Technologies and Expression Analysis (LTEA) Assay for Interleukin 6 (IL6) using HepaRG (AID 2283509)
# Method in brief: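 qRT-PCR read-out of IL6 transcript, normalized to three housekeeping genes, after 48 h chemical exposure of HepaRG cells; 8-point half-log series, top 100 uM, 0.5% DMSO vehicle. Bidirectional curve fitting against DMSO baseline.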
# [14] = read-out: Interleukin 6 Receptor (IL6R), IL6R (gene 3570); assay: LTEA_HepaRG_IL6R: Life Technologies and Expression Analysis (LTEA) Assay for Interleukin 6 Receptor (IL6R) using HepaRG (AID 2283510);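 as to AC50: differentiated human HepaRG liver cells in serum-free induction medium; TaqMan qRT-PCR signal normalized to ACTB GAPDH and POLR2A housekeeping genes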
# Method in brief: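 IL6R transcript level by qRT-PCR after 48 h chemical exposure (8-point, half-log, max 100 uM, 0.5% DMSO vehicle) of HepaRG cells in serum-free induction medium. Normalized to three housekeeping genes; curves fitted in both directions relative to DMSO.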
# [15] = read-out: Potassium channel subfamily K member 1 (KCNK1), KCNK1 (gene 3775); assay: LTEA_HepaRG_KCNK1: Life Technologies and Expression Analysis (LTEA) Assay for Potassium channel subfamily K member 1 (KCNK1) using HepaRG (AID 2283511)
# Method in brief: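 HepaRG, 48 h exposure, 8-pt half-log series top 100 uM, 0.5% DMSO vehicle, duplicates. Readout: KCNK1 transcript by qRT-PCR (Fluidigm array), housekeeping-normalized; bidirectional curve fit relative to DMSO baseline.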
# [16] = read-out: Lipase C (LIPC), LIPC (gene 3990); assay: LTEA_HepaRG_LIPC: Life Technologies and Expression Analysis (LTEA) Assay for Lipase C (LIPC) using HepaRG (AID 2283514)
# Method in brief: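 HepaRG, 48 h exposure, 8-pt half-log series from 100 uM in 0.5% DMSO, duplicates. Readout: LIPC mRNA by Fluidigm qRT-PCR, housekeeping-normalized (ACTB/GAPDH/POLR2A). Gain or loss fitted bidirectionally against DMSO baseline.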
# [17] = read-out: Lipoprotein lipase (LPL), LPL (gene 4023); assay: LTEA_HepaRG_LPL: Life Technologies and Expression Analysis (LTEA) Assay for Lipoprotein lipase (LPL) using HepaRG (AID 2283515)
# Method in brief: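 HepaRG, 48 h exposure, 8-pt half-log dilutions from 100 uM, 0.5% DMSO vehicle, duplicates; qRT-PCR (Fluidigm array) of LPL mRNA vs housekeeping genes; bidirectional curve fit relative to DMSO baseline.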
# [18] = read-out: Keratin 19 (KRT19), KRT19 (gene 3880); assay: LTEA_HepaRG_KRT19: Life Technologies and Expression Analysis (LTEA) Assay for Keratin 19 (KRT19) using HepaRG (AID 2283512)
# Method in brief: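 KRT19 transcript levels, measured by Fluidigm qRT-PCR against three housekeeping genes, are fitted for gain or loss of signal relative to DMSO. Human HepaRG cells receive test chemicals (top 100 uM, half-log steps, 0.5% DMSO) for 48 hours.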
# [19] = read-out: JUN Transcription Factor, JUN (gene 3725); assay: LTEA_HepaRG_JUN: Life Technologies and Expression Analysis (LTEA) Assay for JUN Transcription Factor using HepaRG (AID 2283513)
# Method in brief: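 mRNA measured by TaqMan qRT-PCR after 48 h chemical exposure of HepaRG cultures; normalization to three housekeeping genes. Duplicate eight-point half-log curves from 100 uM in 0.5% DMSO; gain or loss fitted against DMSO baseline.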
# Sequence of Hypoxia-inducible factor 1-alpha (Homo sapiens) (Q16665 whole entry, looked up): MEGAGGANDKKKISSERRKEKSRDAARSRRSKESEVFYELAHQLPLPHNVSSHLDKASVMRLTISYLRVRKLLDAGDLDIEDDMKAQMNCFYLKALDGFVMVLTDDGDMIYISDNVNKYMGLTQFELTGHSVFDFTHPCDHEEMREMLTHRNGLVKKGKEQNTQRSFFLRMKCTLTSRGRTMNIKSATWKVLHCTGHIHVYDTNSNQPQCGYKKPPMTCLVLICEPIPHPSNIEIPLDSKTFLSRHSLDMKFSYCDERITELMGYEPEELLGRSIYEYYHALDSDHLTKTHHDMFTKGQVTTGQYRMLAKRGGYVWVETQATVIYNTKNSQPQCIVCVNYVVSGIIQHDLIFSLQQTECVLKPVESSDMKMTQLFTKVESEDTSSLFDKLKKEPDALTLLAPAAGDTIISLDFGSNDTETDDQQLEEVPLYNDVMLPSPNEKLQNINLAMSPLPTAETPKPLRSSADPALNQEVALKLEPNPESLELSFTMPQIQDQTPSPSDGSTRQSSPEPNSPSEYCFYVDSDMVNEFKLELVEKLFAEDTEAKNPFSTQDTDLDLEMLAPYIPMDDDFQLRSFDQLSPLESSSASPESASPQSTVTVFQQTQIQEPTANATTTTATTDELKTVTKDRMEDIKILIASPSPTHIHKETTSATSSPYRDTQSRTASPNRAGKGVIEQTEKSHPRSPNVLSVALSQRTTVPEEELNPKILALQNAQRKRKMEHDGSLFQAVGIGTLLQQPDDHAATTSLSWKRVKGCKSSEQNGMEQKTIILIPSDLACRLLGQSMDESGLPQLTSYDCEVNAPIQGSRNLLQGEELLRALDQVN
smiles,measurement,setting,value
CNC(=O)ON=C(SC)C(=O)N(C)C,outcome,[1],inactive
same,outcome,[2],inactive
same,outcome,[3],inactive
same,outcome,[4],inactive
same,outcome,[5],inactive
same,outcome,[6],inactive
same,outcome,[7],inactive
same,outcome,[8],inactive
same,outcome,[9],inactive
same,outcome,[10],inactive
same,outcome,[11],inactive
same,outcome,[12],inactive
same,outcome,[13],inactive
same,outcome,[14],inactive
same,outcome,[15],inactive
same,outcome,[16],inactive
same,AC50,[17],0.289 µM (active)
CC(C)=CC1C(C(=O)OCN2C(=O)C3=C(CCCC3)C2=O)C1(C)C (stereo not given),outcome,[1],inactive
same,outcome,[2],inactive
same,outcome,[3],inactive
same,outcome,[4],inactive
same,outcome,[5],inactive
same,outcome,[6],inactive
same,outcome,[7],inactive
same,outcome,[9],inactive
same,outcome,[10],inactive
same,outcome,[11],inactive
same,outcome,[12],inactive
same,outcome,[13],inactive
same,outcome,[14],inactive
same,outcome,[15],inactive
same,outcome,[18],inactive
same,outcome,[19],inactive
same,outcome,[16],inactive
same,outcome,[17],inactive
CCOP(=S)(OCC)Oc1cc(C)nc(C(C)C)n1,outcome,[1],inactive
same,outcome,[2],inactive
same,outcome,[3],inactive
same,outcome,[4],inactive
same,outcome,[5],inactive
same,outcome,[6],inactive
same,outcome,[7],inactive
same,outcome,[8],inactive
same,outcome,[9],inactive
same,AC50,[10],27.3 µM (active)
same,outcome,[11],inactive
same,AC50,[12],19 µM (active)
same,outcome,[13],inactive
same,outcome,[14],inactive
same,outcome,[15],inactive
same,outcome,[18],inactive
same,outcome,[16],inactive
COP(=O)(OC)OC(Br)C(Cl)(Cl)Br (stereo not given),outcome,[1],inactive
same,outcome,[2],inactive
same,outcome,[3],inactive
same,outcome,[4],inactive
same,outcome,[5],inactive
same,outcome,[6],inactive
same,outcome,[7],inactive
same,outcome,[9],inactive
same,outcome,[10],inactive
same,outcome,[11],inactive
same,outcome,[12],inactive
same,AC50,[13],50 µM (active)
same,outcome,[14],inactive
same,outcome,[15],inactive
same,outcome,[16],inactive
same,outcome,[17],inactive
Cc1cc(C2CC2)nc(Nc2ccccc2)n1,outcome,[1],inactive
same,outcome,[2],inactive
same,outcome,[3],inactive
same,AC50,[4],29.7 µM (active)
same,outcome,[5],inactive
same,outcome,[6],inactive
same,outcome,[7],inactive
same,outcome,[8],inactive
same,outcome,[9],inactive
same,outcome,[10],inactive
same,outcome,[11],inactive
same,outcome,[12],inactive
same,outcome,[13],inactive
same,AC50,[14],50 µM (active)
same,outcome,[15],inactive
same,outcome,[19],inactive
same,outcome,[16],inactive
CCc1cccc(C)c1N(C(=O)CCl)C(C)COC (stereo not given),outcome,[1],inactive
same,AC50,[2],18 µM (active)
same,outcome,[3],inactive
same,outcome,[4],inactive
same,outcome,[5],inactive
same,outcome,[6],inactive
same,outcome,[7],inactive
same,outcome,[8],inactive
same,outcome,[9],inactive
same,AC50,[10],50 µM (active)
same,outcome,[11],inactive
same,outcome,[12],inactive
same,outcome,[13],inactive
same,outcome,[14],inactive
same,outcome,[15],inactive
same,outcome,[18],inactive
same,outcome,[16],inactive
C=C(C)[C@H]1Cc2c(ccc3c2O[C@@H]2COc4cc(OC)c(OC)cc4[C@@H]2C3=O)O1,AC50,[1],3.69 µM (active)
same,AC50,[2],3 µM (active)
same,outcome,[3],inactive
same,AC50,[4],1.18 µM (active)
same,AC50,[5],23.9 µM (active)
same,AC50,[6],28.9 µM (active)
same,AC50,[7],23.8 µM (active)
same,AC50,[9],22.8 µM (active)
same,AC50,[10],1.03 µM (active)
same,AC50,[11],2.14 µM (active)
same,AC50,[12],2.9 µM (active)
same,AC50,[13],1.44 µM (active)
same,outcome,[14],inactive
same,AC50,[15],16.6 µM (active)
same,AC50,[19],17.8 µM (active)
same,AC50,[16],12.7 µM (active)
same,AC50,[17],2.16 µM (active)
S=C1NCCN1,outcome,[1],inactive
same,outcome,[2],inactive
same,outcome,[3],inactive
same,outcome,[4],inactive
same,outcome,[5],inactive
same,AC50,[6],0.277 µM (active)
same,outcome,[7],inactive
same,outcome,[9],inactive
same,outcome,[10],inactive
same,outcome,[11],inactive
same,outcome,[12],inactive
same,outcome,[13],inactive
same,outcome,[14],inactive
same,outcome,[15],inactive
same,outcome,[19],inactive
same,outcome,[16],inactive
